Experimental data taken from PubChem BioAssay (NCI).
The panel holds about 79,000 compounds, 15% with a hit somewhere; the sample as a whole holds those more often. Unmarked numbers belong to inactive results. Activity calls are given as the source filed them. Cut-off read from the data, not from the text of the source: active = growth inhibition above about 70%; inactive = the rest.

Legend:
[1] = NCI Yeast Anticancer Drug Screen. Data for the rad52 strain (AID 147);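 note: 0% = growth of vehicle-treated control cultures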; details: S. cerevisiae rad52 mutant growth inhibition, active compounds read high
Summary of the method: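 Genetically altered yeast (DNA damage repair defect) treated with compound; inhibition calculated relative to vehicle.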

[2] = NCI Yeast Anticancer Drug Screen. Data for the wt1 strain (AID 149);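 note: 0% = growth of vehicle-treated wt1 cultures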; details: S. cerevisiae wt1 strain (SPY 50644) growth inhibition, active compounds read high
Summary of the method: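 Growth inhibition read against vehicle controls after compound exposure of the wt1 yeast strain.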

[3] = NCI Yeast Anticancer Drug Screen. Data for the rad50EPP+ strain (AID 151);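 note: 0% = growth of vehicle-treated control cultures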; details: S. cerevisiae rad50 mutant strain, active compounds read high
Summary of the method: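 Strain rad50EPP+; compound exposure; % growth inhibition vs vehicle.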

[4] = NCI Yeast Anticancer Drug Screen. Data for the rad50 strain (AID 155);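 note: 0% = growth of vehicle-only cultures of the same strain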; details: S. cerevisiae rad50 strain growth inhibition, active compounds read high
Summary of the method: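 Readout: growth inhibition relative to vehicle-treated cultures. Compound exposure was carried out in a genetically defined yeast strain deficient in DNA damage repair.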

[5] = NCI Yeast Anticancer Drug Screen. Data for the mec2-1 strain (AID 157); details: S. cerevisiae mec2-1 strain, active compounds read high
Summary of the method: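 Cells of the genetically defined mec2-1 yeast strain are incubated with test compound. Inhibition of growth is calculated against vehicle-treated controls.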

[6] = NCI Yeast Anticancer Drug Screen. Data for the rad14 strain (AID 159);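 note: 0% = growth of vehicle-treated control cultures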; details: S. cerevisiae rad14 strain growth inhibition, active compounds read high
Summary of the method: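 Growth inhibition vs vehicle controls; genetically altered yeast strain (DNA damage repair defect) treated with test compounds.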

[7] = NCI Yeast Anticancer Drug Screen. Data for the sgs1 mgt1 strain (AID 161);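 note: 0% = growth of cultures given vehicle only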; details: S. cerevisiae sgs1 mgt1 strain, active compounds read high
Summary of the method: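 Genetically altered yeast, compound exposure, growth inhibition relative to vehicle.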

[8] = NCI Yeast Anticancer Drug Screen. Data for the cln2 rad14 strain (AID 165);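 note: 0% = growth equal to vehicle treated cultures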; details: S. cerevisiae cln2 rad14 strain, active compounds read high
Summary of the method: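 The screen exposed genetically defined yeast (cln2 rad14) to test compounds and scored growth inhibition relative to vehicle-treated controls.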

[9] = NCI Yeast Anticancer Drug Screen. Data for the bub3 strain (AID 167); details: S. cerevisiae bub3 mutant strain, active compounds read high
Summary of the method: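 Readout: yeast growth inhibition, expressed relative to vehicle-only wells. The test organism is a mutant strain from a panel with lesions in DNA repair or checkpoint genes.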

[10] = NCI Yeast Anticancer Drug Screen. Data for the wt2 strain (AID 169);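 note: 0% = growth of vehicle-treated yeast cultures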; details: S. cerevisiae wt2 strain growth inhibition, active compounds read high
Summary of the method: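 Steps: yeast strain treated with compound; growth recorded; inhibition calculated relative to cultures given vehicle alone.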

[11] = NCI Yeast Anticancer Drug Screen. Data for the mlh1 strain (AID 171);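 note: 0% = growth of vehicle-treated control cultures of the same strain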; details: S. cerevisiae mlh1 strain growth inhibition, active compounds read high
Summary of the method: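 Yeast screen: mutant strain plus compound, growth scored against vehicle control wells.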

[12] = NCI Yeast Anticancer Drug Screen. Data for the sgs1 strain (AID 173);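 note: 0% = growth of vehicle-only control cultures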; details: S. cerevisiae sgs1 mutant, active compounds read high
Summary of the method: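 Inhibition of yeast growth served as the measure. The mutant strain was treated with each compound, and growth was normalised to cultures receiving vehicle alone.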

[13] = NCI Yeast Anticancer Drug Screen. Data for the mlh1 rad18 strain (AID 175); details: S. cerevisiae mlh1 rad18 strain growth inhibition, active compounds read high
Summary of the method: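 Compound-treated yeast growth, normalised to vehicle controls. Strain bears defined DNA repair mutations.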

[14] = NCI Yeast Anticancer Drug Screen. Data for the rad18 strain (AID 177); details: S. cerevisiae rad18 mutant growth inhibition, active compounds read high
Summary of the method: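 Inhibition values reflect reduced yeast growth compared with vehicle-treated controls, using a strain engineered with a DNA damage repair defect.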

[15] = NCI Yeast Anticancer Drug Screen. Data for the mgt1 strain (AID 153); details: S. cerevisiae mgt1 mutant growth inhibition, active compounds read high
Summary of the method: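 Read-out: yeast growth inhibition vs vehicle control. Strain mgt1, drawn from a panel altered in DNA damage repair or cell cycle control.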

[16] = NCI Yeast Anticancer Drug Screen. Data for the CLN2oe strain (AID 163);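 note: 0% = growth of vehicle-only control cultures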; details: S. cerevisiae CLN2oe strain, active compounds read high
Summary of the method: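 Strain altered in cell-cycle control, incubated with compound; growth compared to solvent-treated controls.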

[17] = at 5.0 µM (retest, dose inferred, filed as 0.5)
[18] = at 50.0 µM (retest, dose inferred, filed as 5.0)

CCOc1ccc2c(c1)c(CC(=O)O)cn2C
growth inhibition ([1]; at 1.2 µM): 0% | growth inhibition ([1]; at 3.7 µM): 7% | growth inhibition ([1]; at 11.0 µM): 20% | growth inhibition ([1]; at 33.0 µM): 60% | growth inhibition ([1]; at 100.0 µM): 85% (active) | growth inhibition ([2]; at 1.2 µM): -4% | growth inhibition ([2]; at 3.7 µM): -3% | growth inhibition ([2]; at 11.0 µM): 3% | growth inhibition ([2]; at 33.0 µM): 28% | growth inhibition ([2]; at 100.0 µM): 54% | growth inhibition ([3]; at 1.2 µM): 6% | growth inhibition ([3]; at 3.7 µM): 27% | growth inhibition ([3]; at 11.0 µM): 71% (active) | growth inhibition ([3]; at 33.0 µM): 94% (active) | growth inhibition ([3]; at 100.0 µM): 97% (active) | growth inhibition ([4]; at 1.2 µM): -6% | growth inhibition ([4]; at 3.7 µM): 7% | growth inhibition [4, 17]: -74% | growth inhibition ([4]; at 11.0 µM): 48% | growth inhibition ([4]; at 33.0 µM): 92% (active) | growth inhibition [4, 18]: 94% (active) | growth inhibition ([4]; at 50.0 µM): 32.8% | growth inhibition ([4]; at 100.0 µM): 98% (active) | growth inhibition ([5]; at 1.2 µM): 1% | growth inhibition ([5]; at 3.7 µM): -2% | growth inhibition [5, 17]: -40% | growth inhibition ([5]; at 11.0 µM): -7% | growth inhibition ([5]; at 33.0 µM): 27% | growth inhibition [5, 18]: 3% | growth inhibition ([5]; at 50.0 µM): 38.6% | growth inhibition ([5]; at 100.0 µM): 48% | growth inhibition ([6]; at 1.2 µM): 4% | growth inhibition ([6]; at 3.7 µM): 7% | growth inhibition ([6]; at 11.0 µM): 20% | growth inhibition ([6]; at 33.0 µM): 57% | growth inhibition ([6]; at 100.0 µM): 75% (active) | growth inhibition [7, 17]: -38% | growth inhibition [7, 18]: 63% | growth inhibition ([7]; at 50.0 µM): 23.4% | growth inhibition [8, 17]: -47% | growth inhibition [8, 18]: -21% | growth inhibition ([8]; at 50.0 µM): 18.8% | growth inhibition ([9]; at 1.2 µM): -10% | growth inhibition ([9]; at 3.7 µM): 0% | growth inhibition [9, 17]: -49% | growth inhibition ([9]; at 11.0 µM): 12% | growth inhibition ([9]; at 33.0 µM): 50% | growth inhibition [9, 18]: 81% (active) | growth inhibition ([9]; at 50.0 µM): 79.8% (active) | growth inhibition ([9]; at 100.0 µM): 87% (active) | growth inhibition ([10]; at 1.2 µM): -3% | growth inhibition ([10]; at 3.7 µM): -3% | growth inhibition ([10]; at 11.0 µM): -3% | growth inhibition ([10]; at 33.0 µM): 16% | growth inhibition ([10]; at 100.0 µM): 61% | growth inhibition ([11]; at 1.2 µM): 5% | growth inhibition ([11]; at 3.7 µM): -4% | growth inhibition ([11]; at 11.0 µM): 13% | growth inhibition ([11]; at 33.0 µM): 42% | growth inhibition ([11]; at 100.0 µM): 75% (active) | growth inhibition ([12]; at 1.2 µM): -1% | growth inhibition ([12]; at 3.7 µM): -3% | growth inhibition ([12]; at 11.0 µM): 21% | growth inhibition ([12]; at 33.0 µM): 63% | growth inhibition ([12]; at 100.0 µM): 89% (active) | growth inhibition [13, 17]: -81% | growth inhibition [13, 18]: 92% (active) | growth inhibition ([13]; at 50.0 µM): 88.2% (active) | growth inhibition ([14]; at 1.2 µM): 3% | growth inhibition ([14]; at 3.7 µM): 5% | growth inhibition ([14]; at 11.0 µM): 26% | growth inhibition ([14]; at 33.0 µM): 57% | growth inhibition ([14]; at 100.0 µM): 87% (active)

CCC/C(Cl)=N\OC(=O)Nc1cccc(C(F)(F)F)c1
growth inhibition ([1]; at 1.2 µM): 9% | growth inhibition ([1]; at 3.7 µM): 10% | growth inhibition ([1]; at 11.0 µM): 10% | growth inhibition ([1]; at 33.0 µM): 19% | growth inhibition ([1]; at 100.0 µM): 21% | growth inhibition ([2]; at 1.2 µM): 1% | growth inhibition ([2]; at 3.7 µM): 2% | growth inhibition ([2]; at 11.0 µM): 0% | growth inhibition ([2]; at 33.0 µM): 2% | growth inhibition ([2]; at 100.0 µM): 5% | growth inhibition ([15]; at 1.2 µM): 7% | growth inhibition ([15]; at 3.7 µM): 37% | growth inhibition ([15]; at 11.0 µM): 68% | growth inhibition ([15]; at 33.0 µM): 78% (active) | growth inhibition ([15]; at 100.0 µM): 66% | growth inhibition ([4]; at 1.2 µM): 12% | growth inhibition ([4]; at 3.7 µM): 14% | growth inhibition [4, 17]: -15% | growth inhibition ([4]; at 11.0 µM): 13% | growth inhibition ([4]; at 33.0 µM): 25% | growth inhibition [4, 18]: 99% (active) | growth inhibition ([4]; at 50.0 µM): 87.1% (active) | growth inhibition ([4]; at 100.0 µM): 26% | growth inhibition ([6]; at 1.2 µM): 12% | growth inhibition ([6]; at 3.7 µM): 14% | growth inhibition ([6]; at 11.0 µM): 16% | growth inhibition ([6]; at 33.0 µM): 23% | growth inhibition ([6]; at 100.0 µM): 20% | growth inhibition [7, 17]: 6% | growth inhibition [7, 18]: 99% (active) | growth inhibition ([7]; at 50.0 µM): 85.8% (active) | growth inhibition ([16]; at 1.2 µM): 15% | growth inhibition ([16]; at 3.7 µM): 5% | growth inhibition ([16]; at 11.0 µM): 4% | growth inhibition ([16]; at 33.0 µM): 6% | growth inhibition ([16]; at 100.0 µM): 18% | growth inhibition [8, 17]: 56% | growth inhibition [8, 18]: 98% (active) | growth inhibition ([8]; at 50.0 µM): 89.7% (active) | growth inhibition ([9]; at 1.2 µM): 34% | growth inhibition ([9]; at 3.7 µM): 44% | growth inhibition [9, 17]: 9% | growth inhibition ([9]; at 11.0 µM): 51% | growth inhibition ([9]; at 33.0 µM): 47% | growth inhibition [9, 18]: 98% (active) | growth inhibition ([9]; at 50.0 µM): 87.7% (active) | growth inhibition ([9]; at 100.0 µM): 46% | growth inhibition ([10]; at 1.2 µM): 21% | growth inhibition ([10]; at 3.7 µM): 38% | growth inhibition ([10]; at 11.0 µM): 61% | growth inhibition ([10]; at 33.0 µM): 83% (active) | growth inhibition ([10]; at 100.0 µM): 77% (active) | growth inhibition ([11]; at 1.2 µM): 3% | growth inhibition ([11]; at 3.7 µM): 7% | growth inhibition ([11]; at 11.0 µM): 16% | growth inhibition ([11]; at 33.0 µM): 18% | growth inhibition ([11]; at 100.0 µM): 17% | growth inhibition ([12]; at 1.2 µM): 50% | growth inhibition ([12]; at 3.7 µM): 62% | growth inhibition ([12]; at 11.0 µM): 81% (active) | growth inhibition ([12]; at 33.0 µM): 90% (active) | growth inhibition ([12]; at 100.0 µM): 88% (active) | growth inhibition ([14]; at 1.2 µM): -7% | growth inhibition ([14]; at 3.7 µM): -8% | growth inhibition ([14]; at 11.0 µM): -7% | growth inhibition ([14]; at 33.0 µM): -16% | growth inhibition ([14]; at 100.0 µM): 2%

c1ccc2c(c1)C(=NCCCN1CCCCCC1)c1cccn1-2
growth inhibition ([1]; at 1.2 µM): -3% | growth inhibition ([1]; at 3.7 µM): -5% | growth inhibition ([1]; at 11.0 µM): -5% | growth inhibition ([1]; at 33.0 µM): -6% | growth inhibition ([1]; at 100.0 µM): 97% (active) | growth inhibition ([2]; at 1.2 µM): -2% | growth inhibition ([2]; at 3.7 µM): -1% | growth inhibition ([2]; at 11.0 µM): 2% | growth inhibition ([2]; at 33.0 µM): -1% | growth inhibition ([2]; at 100.0 µM): 93% (active) | growth inhibition ([15]; at 1.2 µM): -4% | growth inhibition ([15]; at 3.7 µM): -1% | growth inhibition ([15]; at 11.0 µM): -1% | growth inhibition ([15]; at 33.0 µM): 3% | growth inhibition ([15]; at 100.0 µM): 97% (active) | growth inhibition ([4]; at 1.2 µM): -3% | growth inhibition ([4]; at 3.7 µM): -8% | growth inhibition [4, 17]: -3% | growth inhibition ([4]; at 11.0 µM): -9% | growth inhibition ([4]; at 33.0 µM): -6% | growth inhibition [4, 18]: -6% | growth inhibition ([4]; at 50.0 µM): 78.2% (active) | growth inhibition ([4]; at 100.0 µM): 97% (active) | growth inhibition ([5]; at 1.2 µM): -3% | growth inhibition ([5]; at 3.7 µM): 1% | growth inhibition [5, 17]: 0% | growth inhibition ([5]; at 11.0 µM): 4% | growth inhibition ([5]; at 33.0 µM): 0% | growth inhibition [5, 18]: -3% | growth inhibition ([5]; at 50.0 µM): 68.2%
